Source: PubChem BioAssay
Shiga inhibitor: A qHTS for Small Molecule Inhibitors of Shiga Toxin; Vero cells, Shiga toxin protein synthesis inhibition reporter; inhibition, % at 38.7 µM; 9.2% of 290,000 active; AID 2315, 2010; in the data active means inhibition mostly above about 28%, no sharp cut-off; inactive means mostly below about 43%; further: 0% is about no effect
Pf growth 96h: Primary qHTS for delayed death inhibitors of the malarial parasite plastid, 96 hour incubation. P. falciparum luciferase reporter growth, 96 h. Potency, µM (titrated, usually from 28.7 µM), without a hit: at the highest dose activity change, negative = inhibition, most hits filed as inhibitors. 6.9% of 320,000 active; further: potency means the concentration at half of the fitted maximal effect; on the % scale 0 is the no-effect control and ±100 the full control effect
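Two-generation exposure (96 h) targets delayed-death phenotype. Reporter parasites carrying integrated firefly luciferase, in red cells at 2% hematocrit and 0.05% parasitemia final, kept at 37 C, 5% CO2; luminescence loss indicates inhibition.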
Pf growth 48h: Primary qHTS for delayed death inhibitors of the malarial parasite plastid, 48 hour incubation; P. falciparum luciferase growth in erythrocytes, 48 h; Potency, µM (series often up to 28.7 µM), for inactives: top-dose activity change, negative = inhibition, most hits filed as inhibitors; 5.9% of 310,000 active; further: potency means the concentration at half of the fitted maximal effect; on the % scale 0 is the no-effect control and ±100 the full control effect
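Firefly luciferase activity from engineered P. falciparum reports growth; inhibitors lower the luminescent signal. Cultures contained 2% hematocrit erythrocytes at 0.1% final parasitemia.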
Cycloheximide cs: Cycloheximide Counterscreen for Small Molecule Inhibitors of Shiga Toxin | 12% of 300,000 active | cell reporter, cycloheximide protein synthesis inhibition counterscreen | max response, % | AID 2314, 2010; in the data active means max response mostly above about 13%, no sharp cut-off; inactive means mostly below about 14%; further: read at 38.3 µM for the half of the compounds with a filed dose; 0% is about no effect
Active calls of the source: *; ? = inconclusive; . = no result shown. A selection: hits, their analogues and other compounds. The true share with any hit is near 21%. Unless noted, the call rests on the fitted dose curve; in most records, active means well fitted inhibition curve with a large enough effect; inconclusive means small, poorly fitted or top-dose-only effect, or another doubt; inactive means no such curve, though single readings can be large or run the other way.

SMILES	Shiga inhibitor	Pf growth 96h	Pf growth 48h	Cycloheximide cs
CC(C)n1c(=O)c(C=Nc2ccc(S(N)(=O)=O)cc2)c(O)n(Cc2ccco2)c1=O	-22	-8%	0%	-2
Cc1ccc(S(=O)(=O)CCC(=O)OCC(=O)NC2CCS(=O)(=O)C2)cc1 (stereo not drawn)	.	4%	0%	.
O=Cc1ccc(N2Cc3ccccc3C2)cc1	57*	?	18%	18*
COc1ccc(C(=O)CSc2cc(C)[nH]c(=O)n2)cc1	64*	124%	17%	40*
CN(C)CCCN1c2ccccc2Sc2ccc(C(F)(F)F)cc21	-18	15µM*	?	-3
c1ccc(COc2ccc(Nc3ncnc4nc[nH]c34)cc2)cc1	39	?	.	18
O=C(/C=C/c1ccc([N+](=O)[O-])cc1)c1cccs1	-8	20%	14%	3
COc1ccccc1CCC(=O)N(C)C1CCCN(Cc2ccccc2F)C1 (stereo not drawn)	7	10µM*	-2%	0
Cc1cccc(Oc2coc3cc(OC(=O)c4cncc(Br)c4)ccc3c2=O)c1	22	39%	25%	2
CC(=O)OCC(NC(=O)C(COCc1ccccc1)NC(=O)OC(C)(C)C)C1OC(n2cc(F)c(=O)[nH]c2=O)C(OC(C)=O)C1OC(C)=O (stereo not drawn)	-7	.	.	-2
COc1ccc(NC(=O)Cc2nc3ccccc3[nH]2)cc1	-19	?	12µM*	-4
Cc1cc(=O)oc2c3c(cc(OCC(=O)NCc4ccco4)c12)OC(C)(C)CC3	33*	8.3µM*	?	30*
Cc1occc1C(=O)Nc1cccc(C(=O)O)c1	34	.	134%	20*
Nc1ccc2c(c1)Nc1ccccc1CC2	36	10%	35%	16
COc1ccc(C(=O)Nc2cccc3c2CCCC3)cc1OC	-4	?	5%	-1
O=C(COc1ccc(Cl)cc1)Nc1ccc(N2CCN(C(=O)c3ccco3)CC2)cc1	-18	12µM*	?	4
O=[N+]([O-])c1ccc(-n2nnnc2CN2CCOCC2)cc1	-8	6.6µM*	3%	-3
CCCCNc1c(-c2ccc(-c3cccc(Cl)c3)cc2)nc2ccccn12	.	?	-90%	.
CCc1ccc(OCc2cnc(Cl)s2)cc1	78	52%	17%	28*
Cc1ccc(CN2CCC(C(=O)Nc3cccc(-c4cccc(F)c4)c3)CC2)o1	-7	4.7µM*	28%	-2
CCCN(CCC)C(=O)c1cc(S(=O)(=O)N2CCCCC2)c[nH]1	-13	?	-1%	-3
O=C(Nc1ccsc1C(=O)O)c1cccc(Oc2ccccc2)c1	53	153%	121%	14*
Cc1ccc(S(=O)(=O)N2CCCCC2)cc1C(=O)Nc1ccccn1	-8	2.1µM*	3.3µM*	-1
CC(C)(C)c1ccc(C(=O)NC(=S)N2CCCCCC2)cc1	35	?	?	20*
CN(C(=O)COC(=O)c1ccccc1SCC(=O)N1CCCC1)C1(C#N)CCCCC1	.	?	-24%	.
SMILES	Shiga inhibitor	Pf growth 96h	Pf growth 48h	Cycloheximide cs
Nc1c(-c2ccccc2)cnn1-c1ccc(C(=O)O)cc1	88*	173%	.	48*
Cc1nc2c(C(=O)N3CCOCC3)cnn2c(C)c1Cc1ccc(Cl)cc1	-10	?	3%	-3
COc1ccc(NC(=S)N/C(=N/CS(=O)(=O)c2ccccc2)c2ccccc2)cc1	70*	14%	209%	35*
COC(=O)c1ccc(COC(=O)C(NC(=O)Cc2ccccc2)C(C)C)cc1 (stereo not drawn)	.	?	-16%	.
CC(=O)OCC(NC(=O)C(COCc1ccccc1)NC(=O)OC(C)(C)C)C1OC(n2ccc(=O)[nH]c2=O)C(OC(C)=O)C1OC(C)=O (stereo not drawn)	-7	.	.	-6
Cc1ccc2nc3c(nc2c1)-c1ccccc1C3=O	32*	.	.	20*
CSc1ncccc1C(=O)OCC(=O)NC1CCC(C)CC1 (stereo not drawn)	.	-11%	4%	.
COc1ccc(C(C)(C)C)cc1S(=O)(=O)N1CCC(C(N)=O)CC1	-2	5%	3%	-6
COc1ccc(C(=O)CN2C(=O)NC3(CCCc4ccccc43)C2=O)cc1OC (stereo not drawn)	-10	1.3µM*	8.3µM*	-1
COc1ccc(-c2nc(Cn3c(SCc4ccccc4F)nc4ccncc43)c(C)o2)cc1	-14	4.7µM*	.	-2
Cc1ccc(C(C)NC(=O)CSc2ccc(S(=O)(=O)N3CCOCC3)cn2)cc1C (stereo not drawn)	.	?	12µM*	.
CCN(CCNC(=O)C1CCCN(Cc2nc(-c3ccc(OC)cc3)oc2C)C1)c1ccccc1 (stereo not drawn)	30	-7%	5.2µM*	29
Clc1ccc(CNc2ccc(N3CCN(Cc4ccccc4)CC3)cc2)cc1	-4	9.3µM*	-3%	1
Cc1ccc(CNC(=S)NC2CCC(C(C)(C)C)CC2)cc1 (stereo not drawn)	-18	12µM*	9.3µM*	-1
COc1cc(C(=O)NC(C)c2cccc3ccccc23)cc(OC)c1OC (stereo not drawn)	-12	-13%	?	-4
CC(=O)Nc1cccc(NC(=O)CSc2nn3c(=O)c(C)nnc3s2)c1	2	5.2µM*	9.3µM*	-7
COc1ccc(-c2csc(NC(=O)c3ccccc3F)n2)cc1	.	?	-9%	15*
Cc1ccc(CN2C(=O)CSC2c2ccc(F)cc2)cc1 (stereo not drawn)	-7	43%	-6%	-1
Cc1cc(F)ccc1S(=O)(=O)N1CCCOC1CNC(=O)C(=O)NCCCN1CCOCC1 (stereo not drawn)	-13	?	8%	9
O=C(CCl)Nc1cccc(-c2cnc3ccccc3n2)c1	72*	.	1µM*	46*
Cc1cc(=O)n(C(C)(C)C)c(=O)n1Cc1ccccc1	-2	13%	20%	-5
CCOC(=O)c1c(C)c2c(n1C)CCC/C2=N\O	18	12µM*	22%	12
Cc1ccc(C(=O)C2CCOC(C)(C)C2)cc1 (stereo not drawn)	-5	?	-3%	3
Cn1ccnc1SCC(=O)c1cccc(C(F)(F)F)c1	72*	2%	47%	26*
COc1cc2c(cc1NC(=O)COC(=O)Cn1cnc3ccccc31)oc1ccccc12	79*	-2%	63%	36*
Cc1ccccc1NC(=O)CSc1nnc(-c2ccccn2)o1	-4	20%	154%	-5
COc1cccc(NS(=O)(=O)NC(=O)c2cn(C)c3ccccc23)c1	23	0%	23%	-1
Cc1ccc(N2CCN(Cc3ccccc3)CC2=O)c(C)c1	9	?	7%	7
O=C(c1ccc(COc2ccc(F)cc2)o1)n1cccn1	25	0%	51%	-1
